These results are taken from PubChem BioAssay AID493174 (National Center for Advancing Translational Sciences (NCATS), 2011).

Inconclusive results are not listed. Activity calls are given as the source filed them. Calls follow the shape of the dose curve; as a rule, active = well fitted inhibition curve with a large enough effect; inconclusive = small, poorly fitted or top-dose-only effect; inactive = flat fitted curve, though single readings scatter.

This assay can be described thus: Confirmatory Assay for General miRNAs Modulators and/or Inhibitors/Activators of miR-21: second round cherrypicks. To be noted: HeLa miR-21 FLuc reporter, luciferase luminescence, 48 h. An excerpt:
MLPCN Grant: 1 R21 NS059478-01 Assay Provider: Qihong Huang, The Wistar Institute NCGC Assay Overview: MicroRNAs (miRNAs) are endogenously encoded small (~20-25 nucleotides), nonprotein-coding RNAs that are involved in post-transcriptional repression of target messenger RNAs (mRNAs) (Le and Hannon, 2004). Estimated to be involved in the regulation of 30% of all protein-coding mRNAs (Filipowicz et al., 2008), miRNAs play a significant role in many biological processes including cellular differentiation and tissue development (Ghildiyal and Zamore, 2009).
NCGC Assay Protocol Summary: Reagents: HeLa cells stably expressing firefly luciferase (FLuc) under the control of a CMV promoter (upstream) and a miR-21 binding sequence directly downstream of the gene. These cells endogenously express miR-21. Control compounds used were compound C3 (provided by collaborator), N6-phenyladenosine (MP Biomedicals, 0215379625), and DMSO. Assay Summary: 6uL of HeLa miR-21-FLuc cells in assay buffer (DMEM, Invitrogen #21063-029; 10% FBS, HyClone #SH30071.03) were dispensed at 2000cells/well (3.3 x 10^5 cells/mL) into Greiner solid-white TC-treated 1536-well plates using a Multidrop Combi (Thermo Fisher Scientific). […] After a 15 minute incubation to allow for cell lysis, luciferase activity was measured using a ViewLux CCD imager (PerkinElmer), with an average exposure time of 2-12 seconds. […]

For the molecule `O=c1c2ccccc2nc(Cc2ccccc2)n1-c1ccccc1`, the Potency was 14.2 µM (active).
